Results from the supplement of paper PMC13380429.

Tested on: Vero E6 infected with SARS-CoV-2
Assay: morphology score (similarity to uninfected cells); higher = more like uninfected cells
Conditions: 24 h

Question: Which morphology score does the source give for `CCNC(=O)/C=C/c1cccc(Br)c1` [cinromide] (10 µM) here?
Answer: 0.135

Question: `c1cc2c(cc1[C@H]1OC[C@H]3[C@@H]1CO[C@@H]3c1ccc3c(c1)OCO3)OCO2` [sesamin] (10 µM) was tested. Which morphology score did it give?
Answer: -0.0737

Question: How did the morphology score turn out when `CN(C)/C=N/c1c(I)cc(I)c(CCC(=O)O)c1I` [iopodic-acid] (10 µM) was run?
Answer: 0.0727

Question: `O=C1OCCN1/N=C/c1ccc([N+](=O)[O-])o1` [furazolidone] (10 µM) was tested. Which morphology score did it give?
Answer: 0.0225

Question: How did the morphology score turn out when `CCCCC1(COC(=O)CCC(=O)O)C(=O)N(c2ccccc2)N(c2ccccc2)C1=O` [suxibuzone] (10 µM) was run?
Answer: 0.183

Question: `CC(C)(C)c1nc(-c2cccc(NS(=O)(=O)c3c(F)cccc3F)c2F)c(-c2ccnc(N)n2)s1` [dabrafenib] (10 µM) was tested. Which morphology score did it give?
Answer: 0.245

Question: For `FC(F)(F)c1ccc(/C=C/c2nc(COc3ccc(CCCCn4ccnn4)cc3)co2)cc1` [mubritinib] (10 µM), which morphology score is on record?
Answer: -0.0917

Question: `COc1cc(OC)c(/C=C2/C(=O)Nc3ccccc32)c(OC)c1` (10 µM) was tested. Which morphology score did it give?
Answer: -0.0269

Question: For `CN(C)CCOc1ccc(-c2nc(-c3ccncc3)c(-c3ccc4c(c3)CC/C4=N\O)[nH]2)cc1` (10 µM), which morphology score is on record?
Answer: -0.0571

Question: How did the morphology score turn out when `c1ccc([C@H]2CNCc3ccccc32)cc1` [4-phenyl-1,2,3,4-tetrahydroisoquinoline] (10 µM) was run?
Answer: -0.263

Question: `CC(C)NNC(=O)c1ccncc1` [iproniazid] (10 µM) was tested. Which morphology score did it give?
Answer: 0.0745

Question: Which morphology score does the source give for `Cc1nc(-c2ccc(OCC(C)C)c(C#N)c2)sc1C(=O)O` [febuxostat] (10 µM) here?
Answer: 0.0407

Question: For `NCC(CS(=O)(=O)O)c1ccc(Cl)cc1` (stereo not given) [saclofen] (10 µM), which morphology score is on record?
Answer: 0.194

Question: How did the morphology score turn out when `CC[C@H](Nc1ncnc2[nH]cnc12)c1nc2cccc(F)c2c(=O)n1-c1ccccc1` [idelalisib] (10 µM) was run?
Answer: -0.015

Question: Which morphology score does the source give for `C=CC(=O)Nc1cccc(Oc2nc(Nc3ccc(N4CCN(C)CC4)cc3)ncc2Cl)c1` (10 µM) here?
Answer: -0.115

Question: `O=c1[nH]cnc2c1ncn2[C@H]1CC[C@@H](CO)O1` [didanosine] (10 µM) was tested. Which morphology score did it give?
Answer: 0.186

Question: `CCOc1cc(N)c(Cl)cc1C(=O)NCC1CN(Cc2ccc(F)cc2)CCO1` (stereo not given) [mosapride] (10 µM) was tested. Which morphology score did it give?
Answer: 0.33

Question: How did the morphology score turn out when `CC(C)(C)c1ccc(-c2nc3c(N4CCN(Cc5ccc6nccnc6c5)CC4)cccc3[nH]2)cc1` (0.833333 µM) was run?
Answer: 0.0532

Question: Which morphology score does the source give for `Nc1ccc(F)cc1NC(=O)c1ccc(CNC(=O)/C=C/c2cccnc2)cc1` [chidamide] (0.833333 µM) here?
Answer: -0.0654

Question: Which morphology score does the source give for `CC(C)Nc1cccnc1N1CCN(C(=O)c2cc3cc(NS(C)(=O)=O)ccc3[nH]2)CC1` [delavirdine] (10 µM) here?
Answer: 0.0195

Question: How did the morphology score turn out when `c1nc2c(NC3CCCCC3)nc(Nc3ccc(N4CCOCC4)cc3)nc2[nH]1` [reversine] (10 µM) was run?
Answer: -0.11

Question: With `CCCCCCCCCCCCCCCC[N+](C)(C)Cc1ccccc1` [benzyldimethylhexadecylammonium] (10 µM) as the molecule, how does the morphology score read?
Answer: 0.298

Question: Which morphology score does the source give for `COc1cc(SC)ccc1C(=O)N1CCC(Cc2ccccc2)CC1` (10 µM) here?
Answer: 0.0267

Question: With `C#Cc1cccc(Nc2ncnc3cc(OC)c(OCCCCCCC(=O)NO)cc23)c1` (0.833333 µM) as the molecule, how does the morphology score read?
Answer: -0.262

Question: `Cc1ncc([N+](=O)[O-])n1CC(O)CN1CCOCC1` (stereo not given) [morinidazole] (10 µM) was tested. Which morphology score did it give?
Answer: 0.12

Question: For `CC(=O)c1ccc2c(c1)N(CCCN(C)C)c1ccccc1S2` [acepromazine] (10 µM), which morphology score is on record?
Answer: 0.192

Question: Which morphology score does the source give for `COc1cc([C@@H]2c3cc4c(cc3[C@@H](O[C@@H]3O[C@@H]5CO[C@@H](c6cccs6)O[C@H]5[C@H](O)[C@H]3O)[C@H]3COC(=O)[C@H]23)OCO4)cc(OC)c1O` [teniposide] (10 µM) here?
Answer: -0.0983

Question: How did the morphology score turn out when `Cc1cc(S(=O)(=O)O)c2c(C)ccc(C(C)C)cc1-2` [sodium-gualenate] (10 µM) was run?
Answer: 0.0593

Question: For `COc1cc(Br)c(S(=O)(=O)Nc2ccc(C(F)(F)F)c(O[C@@H]3CCN(C)C3)c2)cc1OC` (10 µM), which morphology score is on record?
Answer: 0.024

Question: `CCn1cc(C(=O)O)c(=O)c2cc3c(cc21)OCO3` [oxolinic-acid] (10 µM) was tested. Which morphology score did it give?
Answer: 0.162

Question: For `CCc1ccc(OCc2ccccc2C(=O)Nc2ccc3nc(C)cc(N)c3c2)cc1` (0.833333 µM), which morphology score is on record?
Answer: 0.313

Question: Which morphology score does the source give for `CCCCOC(=O)c1ccccc1Nc1cccc(C(F)(F)F)c1` [ufenamate] (10 µM) here?
Answer: 0.129

Question: `NCCCCN` [putrescine] (10 µM) was tested. Which morphology score did it give?
Answer: 0.0364

Question: For `CC(C)(Oc1ccc(CCNC(=O)c2ccc(Cl)cc2)cc1)C(=O)O` [bezafibrate] (10 µM), which morphology score is on record?
Answer: 0.0236

Question: With `COc1ccc(-c2cc(=O)c3c(OC)c(OC)c(OC)c(OC)c3o2)cc1OC` [nobiletin] (10 µM) as the molecule, how does the morphology score read?
Answer: 0.322

Question: For `NC(=O)Nc1sc(-c2ccc(F)cc2)cc1C(N)=O` (0.833333 µM), which morphology score is on record?
Answer: 0.0683

Question: `Nc1ncnc2c1ncn2[C@@H]1O[C@H](COP(=O)(O)O)[C@@H](O)[C@H]1O` [adenosine-phosphate] (10 µM) was tested. Which morphology score did it give?
Answer: -0.114

Question: How did the morphology score turn out when `Nc1ncnc2c1nc(Br)n2[C@@H]1O[C@@H]2COP(=O)(O)O[C@H]2[C@H]1O` [8-bromo-cAMP] (10 µM) was run?
Answer: 0.422

Question: Which morphology score does the source give for `C#C[C@]1(O)C=C[C@H]2[C@@H]3CCC4=CC(=O)CC[C@@H]4[C@H]3CC[C@@]21CC` [gestodene] (10 µM) here?
Answer: 0.149

Question: With `C=CC[N@@+]12CC[C@@]34c5ccccc5N5/C=C6/[C@H]7C[C@H]8[C@@]9(CC[N@@+]8(CC=C)C/C7=C/CO)c7ccccc7N(/C=C(/[C@@H](C[C@@H]31)/C(=C\CO)C2)[C@H]54)[C@@H]69` [alcuronium] (10 µM) as the molecule, how does the morphology score read?
Answer: -0.108
